# PubChem BioAssay
# Calls of active or inactive are those of the source.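 How the source made its calls: active means mean z-score across replicates of 1.96 or higher in either the MELAS or the Rieske mutant cell line; inactive means the rest.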
# Assay: survival rescue of mitochondrial mutant cells in low glucose, primary screen, MELAS cybrids, Rieske KO mouse fibroblasts, CellTiter-Glo (AID 1508586);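 further: test concentration not given here; z relative to plate mean and SD of compound and empty wells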
# Settings: MELAS cybrid survival, CellTiter-Glo 48 h, stronger effect = higher value
row,SMILES,z-score
1,OB(O)c1cc2ccccc2s1,-0.459 (inactive)
2,O=C(O)c1sccc1S(=O)(=O)Nc1ccc(Cl)cc1,-0.651 (inactive)
3,COc1ccc2c(c1)CCN(C(=O)Nc1n[nH]c(-c3ccco3)n1)C2,0.18
4,Cc1ccc(NC(=O)NCCSCc2ccc(CN(C)C)o2)cc1Cl,0.133 (inactive)
5,CSCCC(NC(C)=O)C(=O)O (stereo not drawn),0.71 (inactive)
6,Cc1ccc(NC(=O)c2ccc3nccnc3c2)cn1,0.00943 (inactive)
7,Cn1c(=O)ccc2ccccc21,-0.16 (inactive)
8,COc1cccc(Cc2noc(-c3nccc4ccccc34)n2)c1,0.324 (inactive)
9,Cc1csc(CNc2nccc(-c3cn(C)nc3C)n2)n1,-0.307 (inactive)
10,O=C(NCCc1ccco1)c1cc(C2CC2)[nH]n1,0.356 (inactive)
11,Cc1cc(-c2cnn(CC(=O)Nc3ccnn3Cc3ccccc3)c2)nc(N)n1,-0.562 (inactive)
12,O=C(Nc1n[nH]c(Cc2ccccc2)n1)N1CCN(c2ncccn2)CC1,-0.0698
13,Cc1cc(C)n(CCCNc2ncc(C)c(-c3cnn(C)c3)n2)n1,-0.406 (inactive)
14,c1cc(-c2nc(Cc3ccsc3)no2)c2nccnc2c1,-0.0904 (inactive)
15,O=C(Nc1nncs1)NC1Cc2ccccc2C1,-0.741 (inactive)
16,COc1ccccc1-c1ccc(C(=O)O)o1,-1.1 (inactive)
17,COc1ccc(C(=O)N2CCN(C(=O)c3ccc4sc(N)nc4c3)CC2)cc1,-0.342 (inactive)
18,CC1(C)OC2CO[C@@]3(COS(N)(=O)=O)OC(C)(C)OC3C2O1 (stereo partly drawn),1.94 (inactive)
